Experimental data published in PubChem BioAssay (NCATS).
Results filed as inconclusive are left out. The source made the active and inactive calls. Calls come from the whole dose curve; as a rule, active = well fitted activation curve with a large enough effect; inconclusive = small, poorly fitted or top-dose-only effect; inactive = flat fitted curve, though single readings scatter.

Assay: Primary redox qHTS assay for identification of artifact compounds. (AID 1845223);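 note: 0% = DMSO and 100% = reference compound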
Settings: Amplex Red/HRP redox cycling with DTT, fluorescence; series mostly up to 53.8 µM; redox activity (% of DA3003): at the top concentration
Procedure, shortened: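 Redox-cycling detection via DTT (250 uM final) oxidation coupled to Amplex Red (25 uM)/HRP (250 mU/mL) in HBSS. 15 min preincubation plus 30 min after DTT, room temperature. Ex/Em 525/598 nm; 4-parameter Hill fit against DMSO and 10 uM DA3003.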

| Compound | redox activity (% of DA3003) |
| --- | --- |
| COC(=O)C1=CO[C@@H](O[C@@H]2O[C@H](CO)[C@@H](O)[C@H](O)[C@H]2O)[C@@H]2[C@@H](C(=O)O)CC[C@H]12 | -17.8% [at 25.6 µM] (inactive) |
| CC1CC(=O)[C@]2(O)C(C(=O)OCCc3ccc(O)cc3)=CO[C@@H](O[C@@H]3O[C@H](CO)[C@@H](O)[C@H](O)[C@H]3O)[C@H]12 (stereo not given in full) | -1.16% [at 25.6 µM] (inactive) |
| C=C1C[C@]23C[C@H]1CC[C@H]2[C@]1(C)CC[C@H](O)[C@@](C)(C(=O)O)[C@H]1[C@@H]3C(=O)O | 19.7% (inactive) |
| C/C=C(/C)C(=O)O[C@@H]1C[C@@H](OC(=O)/C(C)=C\C)[C@@]2(C)C3C(=O)C=C(C)C2C3C1(C)C | 7.72% [at 25.6 µM] (inactive) |
| CC1=C(CO)CC(C(C)C2CCC3C4CC=C5CC(OC6OC(COC7OC(CO)C(O)C(O)C7O)C(O)C(O)C6O)CC(O)C5(C)C4CCC23C)OC1=O (stereo not given) | 12.2% [at 25.6 µM] (inactive) |
